# Mdm2 MdmX PPI – inhibitors of human Mdm2-MdmX association, primary screen, cell-based, luminescence, split luciferase, SaOS-2, uHTS; SaOS-2 split-luciferase Mdm2/MdmX complementation; inhibition, % at 8 µM; 330,000 tested, 3% active;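 active means inhibition of at least 50% at 8 µM in the primary screen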
# Target sequence (O15151 whole entry, looked up): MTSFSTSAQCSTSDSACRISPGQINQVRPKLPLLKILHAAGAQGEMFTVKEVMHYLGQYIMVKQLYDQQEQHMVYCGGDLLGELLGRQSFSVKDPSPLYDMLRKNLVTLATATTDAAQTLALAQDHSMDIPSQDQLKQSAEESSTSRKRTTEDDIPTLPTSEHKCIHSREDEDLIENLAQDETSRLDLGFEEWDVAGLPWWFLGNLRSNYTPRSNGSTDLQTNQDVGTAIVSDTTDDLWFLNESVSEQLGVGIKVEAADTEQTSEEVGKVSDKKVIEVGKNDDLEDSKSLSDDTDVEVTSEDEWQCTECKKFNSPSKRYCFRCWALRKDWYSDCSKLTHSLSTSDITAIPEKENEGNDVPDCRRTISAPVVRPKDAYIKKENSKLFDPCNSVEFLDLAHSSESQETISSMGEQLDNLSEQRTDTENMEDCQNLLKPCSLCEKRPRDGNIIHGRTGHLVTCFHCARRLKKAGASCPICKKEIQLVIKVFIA
# Target sequence (Q00987 whole entry, looked up): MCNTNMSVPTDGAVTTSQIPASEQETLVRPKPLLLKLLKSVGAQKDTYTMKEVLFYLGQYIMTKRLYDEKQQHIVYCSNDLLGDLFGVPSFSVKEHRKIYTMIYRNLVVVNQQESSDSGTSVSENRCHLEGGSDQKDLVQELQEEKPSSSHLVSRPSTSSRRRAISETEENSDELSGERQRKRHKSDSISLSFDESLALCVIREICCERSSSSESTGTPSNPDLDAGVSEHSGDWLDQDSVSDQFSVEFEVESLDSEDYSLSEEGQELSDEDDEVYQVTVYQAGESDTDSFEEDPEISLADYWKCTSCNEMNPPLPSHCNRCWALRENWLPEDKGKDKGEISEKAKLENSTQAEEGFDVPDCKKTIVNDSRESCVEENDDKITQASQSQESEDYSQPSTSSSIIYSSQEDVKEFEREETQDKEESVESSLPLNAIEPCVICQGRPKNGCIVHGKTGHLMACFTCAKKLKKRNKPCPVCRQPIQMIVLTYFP
# Beta apoptosis – inhibitors of cytokine-induced beta cell apoptosis, primary screen, luminescence. AID 435005, 2010. 300,000 tested, 0.8% active. protection from apoptosis, % (test concentration not listed). INS-1E cytokine-induced death, ATP luminescence, 48 h; percent of positive-control rescue, neutral wells zero;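 active means Every replicate reaches about 75%, or at least half do and their mean reaches it too, limit read from the data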;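 further: 0% = cytokine-treated negative control wells and 100% = positive control rescue; higher means more ATP so stronger rescue from cytokine killing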
# CSC inhib – cancer stem cell viability inhibitors, primary screen, luminescence; cancer stem cell-like cells viability; inhibition, % at 7.5 µM; 300,000 tested, 1.1% active; AID 2717, 2010; in the data active means inhibition above about 75%; tested in HMLE shEcad cells
# MPTP block – mitochondrial permeability transition pore inhibitors, primary screen, biochemical, isolated mouse mitochondria, absorbance; Ca2+ swelling absorbance, 30 min; inhibition, % at 10 µM; 360,000 tested, 1.4% active; AID 602449, 2012;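 active means inhibition of 50% or more, scaled per plate between neutral and stimulator controls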;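 further: 0% = DMSO wells given calcium and 100% = 1 mM EGTA wells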
# SKKanGAS inh – S. pyogenes SKKanGAS growth inhibitors in kanamycin, primary screen, streptokinase expression inhibitor project, SKKanGAS strain, BacTiter-Glo luminescence; 6 h; inhibition, % at 7.5 µM; 300,000 tested, 1.3% active; AID 1662, 2009;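 active means mean replicate score, as percent of positive control median, at least 50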;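 further: strain carries kanamycin resistance gene driven by streptokinase promoter and grows in 40 µg/ml kanamycin; loss of luminescence reflects streptokinase promoter inhibition or plain growth inhibition; 0% = median of DMSO wells and 100% = positive control at its reference dose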
# GRIN3A LBD mod – binders of NR3A ligand-binding domain, primary screen, biophysical, differential scanning fluorimetry, uHTS; Glutamate receptor ionotropic, NMDA 3A (GRIN3A) ligand-binding domain; NR3A LBD differential scanning fluorimetry, Tm shift; 0% = protein alone, 100% = glycine-bound protein; Tm shift relative to glycine control, % at 25 µM; 340,000 tested, 2.5% active; AID 1259313, 2017;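 active means melting temperature shift of at least 10% of the positive control shift, at one fixed dose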
# Mdm2 MdmX conf – Mdm2-MdmX complex disruptors, retested hits, confirmation, luminescence, single concentration; shares compounds with Mdm2 MdmX PPI; Mdm2-MdmX binding, luminescent assay; inhibition, % at 8 µM; 10,000 tested, 55% active; in the data active means inhibition above about 40%
# FLuc counter – full-length luciferase signal inhibition, confirmation, counter-screen for Mdm2/MdmX interaction inhibitor project, cell-based, single concentration, SaOS-2. shares compounds with Mdm2 MdmX PPI. SaOS-2 full-length luciferase counterscreen, luminescence. inhibition, % at 8 µM. 6,200 tested, 77% active. AID 504607, 2011;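 active means mean inhibition at 8 µM reaching about 37%, which flags the compound as non-specific, limit read from the data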;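 further: p53-null SaOS-2 cells with luciferase driven by a doxycycline-inducible promoter; compound on cells about two nights before reading with doxycycline added after day one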
# Active calls of the source: *; ? = inconclusive; / = not tested or not shown. The list is not random: actives were taken first. Their share in the collection is about 6.9%.
SMILES,Mdm2 MdmX PPI,Beta apoptosis,CSC inhib,MPTP block,SKKanGAS inh,GRIN3A LBD mod,Mdm2 MdmX conf,FLuc counter
CCOC(=O)c1cc(CC)sc1NC(=O)CN1CCN(C(=O)c2ccco2)CC1,2,6,-2,-2,20,1,/,/
CC1CCCN(c2nc(NCc3ccco3)nc(N)c2[N+](=O)[O-])C1 (stereo not given),-1,-5,/,5,5,1,/,/
Cn1c(=O)c(C(=O)NCC2CCCO2)c(O)c2ccccc21 (stereo not given),78*,-2,3,-1,-11,0,45*,22
O=C(Nc1ccccc1Oc1ccccc1)c1cc([N+](=O)[O-])ccc1Cl,79*,-10,1,1,2,7,48*,68*
C[C@H](CO)N1C[C@H](C)[C@H](CN(C)C(=O)Nc2cccc(F)c2)Oc2cc(C#CC3(O)CCCC3)ccc2S1(=O)=O,/,/,/,-2,/,/,/,/
COc1ccc(NC(=O)c2cc(-c3ccc(F)cc3OC(C)C)n[nH]2)c(OC)c1,/,/,/,1,/,/,/,/
COc1ccc(-c2cc(=O)oc3cc4occ(C)c4cc23)cc1,20,3,40,0,-4,0,/,/
O=C(Nc1ccc(Cl)cc1)Nc1ccc(Cl)c(Cl)c1,89*,113*,44,/,/,16*,90*,27
CCOC(=O)c1c(NC(=O)Cc2cccs2)sc(C(=O)NC2CCCCC2)c1C,66*,29,19,3,3,-2,14,/
O=C(CCC(=O)c1cccs1)OCC(=O)c1ccccc1F,-21,/,/,-1,/,-2,/,/
O=C(Nc1ccccc1C(=O)NC(Cc1ccccc1)C(=O)NC1CCCCCC1)c1ccccc1 (stereo not given),62*,16,-5,1,13,-2,-1,/
O/N=C/c1cn(-c2ccccc2)nc1-c1cccnc1,-21,-7,-3,-1,-1,-1,/,/
Cc1nn(-c2ccccc2)c(Cl)c1C(=O)OCC(=O)N(C)c1c(N)n(Cc2ccccc2)c(=O)[nH]c1=O,3,-1,-8,-1,-4,0,/,/
Cc1ccc(C(=O)O)cc1NS(=O)(=O)c1ccc2ccccc2c1,-1,-5,0,0,5,-1,/,/
CCOC(=O)N1CCN(S(=O)(=O)c2ccc(C(=O)NNc3nc4c(C)cccc4s3)cc2)CC1,53*,55,/,3,22,-26,41*,47*
NC(=O)c1ccc(Cn2c(C(=O)c3cc(Cl)c(N)c(Cl)c3)c3ccccc3[n+]2[O-])cc1,53*,8,47,0,/,-7,52*,65*
COc1ccccc1C(=O)NNC(=S)NC(=O)c1cccs1,63*,15,3,2,104*,/,35,/
COc1ccc(CCNC(=O)c2cccnc2SC)cc1,18,4,-3,0,/,0,/,/
O=C(NCC1CCCO1)C(c1ccc(N2CCOCC2)cc1)N(C(=O)Cn1nnc2ccccc21)c1ccccc1F (stereo not given),14,-1,4,1,2,-1,/,/
CCOC(=O)C1=C(C)NC(C)=C(C(=O)OCC)C1C(=O)OCC(=O)NCc1ccc(F)cc1,2,4,-5,-3,/,4,/,/
O=C(c1ccc([N+](=O)[O-])cc1)N(Cc1cccs1)C1CCS(=O)(=O)C1 (stereo not given),-21,-4,-10,0,1,-1,/,/
C#CC(=O)N(c1cccc(OC)c1)C(C(=O)NC1CCCC1)c1cccs1 (stereo not given),97*,94*,6,0,1,-1,100*,52*
O=C(NCCCN1CCCC1)c1ccc2c(c1)N(Cc1cccc(Cl)c1)C(=O)c1ccccc1S2=O (stereo not given),53*,-4,-7,-1,0,0,14,/
O=C(Nc1ccc(Cl)cc1F)c1ccc2c(c1)C(=O)N(Cc1ccncc1)C2=O,19,0,-6,-1,/,-3,/,/
CCOC(=O)c1c(-c2ccccc2)oc2ccc(O)c(CN3CCN(C)CC3)c12,51*,-8,8,-1,-3,-2,45*,59*
SMILES,Mdm2 MdmX PPI,Beta apoptosis,CSC inhib,MPTP block,SKKanGAS inh,GRIN3A LBD mod,Mdm2 MdmX conf,FLuc counter
CN1Cc2c(N3CCOCC3)nc3sc(C(=O)c4ccccc4)c(N)c3c2CC1(C)C,59*,0,-3,-5,5,1,24,/
O=C(NCc1cccnc1)c1ccc2sc([C@@H]3O[C@H](CO)[C@H](O)[C@H](O)[C@H]3O)nc2c1,/,/,/,0,/,/,/,/
COC(=O)c1cc(=O)n(CCc2ccc(OC)c(OC)c2)c(=Nc2ccc(F)c(Cl)c2)s1,84*,11,110*,0,-1,0,11,/
CC1CC(C)CN(S(=O)(=O)c2ccc(NC(=O)c3ccc(=O)[nH]c3)cc2)C1 (stereo not given),59*,19,42,0,/,-2,51*,74*
COc1cccc(C(NC(C)=O)c2ccc3cccnc3c2O)c1 (stereo not given),82*,82*,58,2,30,-4,80*,29
COc1ccc(OC)c(N(C)S(=O)(=O)c2ccc3c(c2)N(C(C)=O)CCO3)c1,30,-8,-28,1,0,1,/,/
CC(C)(C)CC(=O)Nc1cc2c3c(c1)CCN3C(=O)CC2,6,-4,-2,1,-6,0,/,/
CCc1cc(=O)n2[nH]c(-c3ccccc3)c(-c3ccccc3)c2n1,58*,6,61,0,7,-2,45*,52*
COc1cccc(C(=O)Nc2nc(-c3ccc(S(=O)(=O)N4CCOCC4)cc3)cs2)c1,58*,7,29,-2,9,-3,4,/
CCOC1=C2[C@@H](CN(S(=O)(=O)c3ccc(C)cc3)[C@H]2c2ccccc2)[C@H]2C(=O)N(c3ccccc3)C(=O)[C@H]2C1,/,/,/,0,/,/,/,/
CCCCn1c(CN2CCN(c3cccc(Cl)c3)CC2)nc2c1c(=O)n(C)c(=O)n2C,4,2,5,36,20,-2,/,/
Cc1ccc(NC(=O)CCNC(=O)c2ccco2)cc1Cl,9,-3,-8,0,-2,-27,/,/
CNC(=S)NCc1ccc2[nH]c3c(c2c1)CCCC3,-7,-2,-5,1,-22,-29,/,/
COc1ccc(C2=Nn3c(nnc3-c3ccccc3Cl)SC2)cc1OC1CCCC1,73*,?,/,-1,/,-13,49*,54*
O=C(/C=C/c1ccccc1Cl)c1ccc(O)cc1,55*,-3,25,0,0,-2,12,/

# Compound activity (PubChem)
